In PubChem BioAssay (Tox21):
Records with an inconclusive call do not appear. Activity calls are given as the source filed them. Unless noted, calls follow the shape of the dose curve; as a rule, active = well fitted curve in the direction sought with a large enough effect in the repeat runs; inconclusive = weak or mixed curves; inactive = no such curve, though single readings can be large; an effect the other way counts as inactive or inconclusive.

How the values were obtained:
[1] = qHTS RealTime-Glo MT Cell Viability Assay in HEK293 cells - 0 hour (AID 1224880); also: top concentration of the series differs between compounds; nearly all actives have a fitted effect of over 45% in size
Procedure, shortened: (§1)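 Viable HEK293 cells reduce a cell-permeant prosubstrate; the product diffuses out and is consumed by NanoLuc in the medium to give light. Compounds went in after a 5 h incubation and plates were read over the treatment course.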

[2] = A CellTox Green Cytotoxicity Assay to monitor cytotoxicity in HEK293 cells - 32 hour (AID 1224881); also: nearly all actives have a fitted effect of over 40% in size
Procedure, shortened: (§2)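 Fluorescence intensity, read at 0, 8, 16, 24, 32 and 40 h of compound treatment, reflected dye binding to DNA of dead HEK293 cells; compounds (23 nL, DMSO) were added 5 h after plating cells with reagent.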

[3] = A CellTox Green Cytotoxicity Assay to monitor cytotoxicity in HepG2 cells - 0 hour (AID 1224882); also: nearly all actives have a fitted effect of over 35% in size
Procedure, shortened: (§3)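 Using 1536-well format, dye-containing HepG2 suspension was seeded, allowed 5 h at 37 C/5% CO2, dosed by pintool with compounds, positive and negative controls, and imaged for fluorescence across 40 h.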

[4] = A CellTox Green Cytotoxicity Assay to monitor cytotoxicity in HepG2 cells - 32 hour (AID 1224883); also: nearly all actives have a fitted effect of over 50% in size
Procedure, shortened: as §3

[5] = A CellTox Green Cytotoxicity Assay to monitor cytotoxicity in HEK293 cells - 8 hour (AID 1224884); also: nearly all actives have a fitted effect of over 35% in size
Procedure, shortened: as §2

[6] = qHTS RealTime-Glo MT Cell Viability Assay in HepG2 cells - 16 hour (AID 1224885); also: nearly all actives have a fitted effect of over 50% in size
Procedure, shortened: (§4)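 Real-time, nonlytic viability: 600 HepG2 cells/well mixed with NanoLuc enzyme plus prosubstrate; 5 h settle, compound (DMSO) added by pintool; luminescence monitored over 40 h at 37 C.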

[7] = qHTS RealTime-Glo MT Cell Viability Assay in HEK293 cells - 24 hour (AID 1224886); also: top concentration of the series differs between compounds; nearly all actives have a fitted effect of over 50% in size
Procedure, shortened: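 Cells + reagent dispensed (600 cells/well, HEK293) → 5 h at 37 C/5% CO2 → 23 nL compound in DMSO pinned → 40 h at 37 C → luminescence read at 0, 8, 16, 24, 32, 40 h.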

[8] = qHTS RealTime-Glo MT Cell Viability Assay in HEK293 cells - 8 hour (AID 1224887); also: top concentration of the series differs between compounds; nearly all actives have a fitted effect of over 50% in size
Procedure, shortened: as §1

[9] = A CellTox Green Cytotoxicity Assay to monitor cytotoxicity in HEK293 cells - 16 hour (AID 1224888); also: nearly all actives have a fitted effect of over 35% in size
Procedure, shortened: as §2

[10] = qHTS RealTime-Glo MT Cell Viability Assay in HepG2 cells - 0 hour (AID 1224889); also: nearly all actives have a fitted effect of over 50% in size
Procedure, shortened: as §4

[11] = A CellTox Green Cytotoxicity Assay to monitor cytotoxicity in HepG2 cells - 8 hour (AID 1224890); also: nearly all actives have a fitted effect of over 45% in size
Procedure, shortened: as §3

[12] = qHTS assay to identify small molecule antagonists of the estrogen receptor alpha (ER-alpha) signaling pathway using the BG1 cell line in the presence of 0.1 nM 17-beta-estradiol - cell viability counter screen (AID 1259241); also: nearly all actives have a fitted effect of over 40% in size
Procedure, shortened: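 The cell line endogenously expresses full-length ER-alpha and carries four EREs driving luciferase. Cells are cultured 5 days hormone-free, treated 22 hr with compounds and 0.1 nM estradiol, then viability is read by fluorescence.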

[13] = qHTS assay to identify small molecule antagonists of the androgen receptor (AR) signaling pathway using the MDA cell line in the presence of 0.5 nM R1881 - cell viability counter screen (AID 1259242); also: nearly all actives have a fitted effect of over 45% in size
Procedure, shortened: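 Viability of MDA-kb2 cells was multiplexed with the luciferase AR readout; after 16 hr with compounds and R1881 at 0.5 nM final, CellTiter-Fluor fluorescence was recorded.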

[14] = biological target: Estrogen receptor (Homo sapiens) (UniProt P03372); test: qHTS assay to identify small molecule antagonists of the estrogen receptor alpha (ER-alpha) signaling pathway using the BG1 cell line in the presence of 0.1 nM 17-beta-estradiol (AID 1259244); also: nearly all actives have a fitted effect of over 50% in size
Estrogen receptor (Homo sapiens), sequence (P03372 whole entry, looked up): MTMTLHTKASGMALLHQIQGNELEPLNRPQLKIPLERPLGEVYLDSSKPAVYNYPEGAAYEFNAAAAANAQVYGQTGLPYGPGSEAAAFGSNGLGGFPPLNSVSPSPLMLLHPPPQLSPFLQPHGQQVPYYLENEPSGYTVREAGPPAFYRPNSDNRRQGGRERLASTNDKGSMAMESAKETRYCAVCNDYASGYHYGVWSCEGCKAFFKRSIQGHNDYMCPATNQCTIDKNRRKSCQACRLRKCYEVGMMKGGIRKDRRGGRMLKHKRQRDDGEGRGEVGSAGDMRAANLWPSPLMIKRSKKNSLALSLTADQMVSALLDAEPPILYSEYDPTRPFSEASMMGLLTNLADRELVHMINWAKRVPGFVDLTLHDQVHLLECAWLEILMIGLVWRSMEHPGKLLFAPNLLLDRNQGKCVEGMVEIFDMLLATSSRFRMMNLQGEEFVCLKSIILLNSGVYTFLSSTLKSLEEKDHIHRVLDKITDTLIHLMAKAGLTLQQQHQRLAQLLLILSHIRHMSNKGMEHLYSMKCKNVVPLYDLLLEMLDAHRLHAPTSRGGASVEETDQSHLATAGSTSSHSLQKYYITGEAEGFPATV
Procedure, shortened: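 Estradiol at 0.1 nM (final) stimulates the endogenous ER-alpha of VM7Luc4E2 cells carrying an ERE-driven luciferase; compounds are co-incubated 22 h at 37C and luciferase output quantified by luminescence.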

[15] = qHTS assay to identify small molecule HDAC inhibitors (AID 1259364);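 also: wild-type HCT-116 cells with endogenous class I/II HDAC activity; top concentration of the series differs between compounds; nearly all actives have a fitted effect of over 45% in size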
Procedure, shortened: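 Read-out: luminescence of HDAC-Glo I/II reagent, 30 min RT, reflecting class I/II deacetylase activity in whole HCT-116 cells pre-exposed 2 h to DMSO-dissolved compounds.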

[16] = qHTS assay to identify small molecule HDAC inhibitors - cell viability counter screen (AID 1259365)
Procedure, shortened: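 Viability readout: CellTiter-Glo luminescence. Wild-type HCT-116 cells, 2hr compound treatment following overnight attachment at 37 C.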

[17] = qHTS assay to identify small molecule agonists of the sonic hedgehog signaling (Shh) pathway - cell viability counter screen (AID 1259366); also: nearly all actives have a fitted effect of over 50% in size
Procedure, shortened: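 Viability measured fluorometrically (CellTiter-Fluor, 1hr, 37C) in 3T3 Gli1-Luc reporter cells after 23hr compound exposure within a 24hr incubation at 37C/5% CO2.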

[18] = qHTS assay to identify small molecule antagonists of the sonic hedgehog signaling (Shh) pathway - cell viability counter screen (AID 1259367); also: nearly all actives have a fitted effect of over 55% in size
Procedure, shortened: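 After a 4 hr settling period, 3T3 Gli1-Luc cells were treated with DMSO-dissolved chemicals and conditioned medium, kept 24 hr at 37C in 5% CO2, and assayed for viability by CellTiter-Fluor fluorescence following 1 hr reagent incubation.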

[19] = biological target: Androgen receptor (Homo sapiens) (UniProt P10275); test: qHTS assay to identify small molecule antagonists of the androgen receptor (AR) signaling pathway using the MDA cell line in the presence of 0.5 nM R1881 (AID 1259243); also: nearly all actives have a fitted effect of over 50% in size
Androgen receptor (Homo sapiens), sequence (P10275 whole entry, looked up): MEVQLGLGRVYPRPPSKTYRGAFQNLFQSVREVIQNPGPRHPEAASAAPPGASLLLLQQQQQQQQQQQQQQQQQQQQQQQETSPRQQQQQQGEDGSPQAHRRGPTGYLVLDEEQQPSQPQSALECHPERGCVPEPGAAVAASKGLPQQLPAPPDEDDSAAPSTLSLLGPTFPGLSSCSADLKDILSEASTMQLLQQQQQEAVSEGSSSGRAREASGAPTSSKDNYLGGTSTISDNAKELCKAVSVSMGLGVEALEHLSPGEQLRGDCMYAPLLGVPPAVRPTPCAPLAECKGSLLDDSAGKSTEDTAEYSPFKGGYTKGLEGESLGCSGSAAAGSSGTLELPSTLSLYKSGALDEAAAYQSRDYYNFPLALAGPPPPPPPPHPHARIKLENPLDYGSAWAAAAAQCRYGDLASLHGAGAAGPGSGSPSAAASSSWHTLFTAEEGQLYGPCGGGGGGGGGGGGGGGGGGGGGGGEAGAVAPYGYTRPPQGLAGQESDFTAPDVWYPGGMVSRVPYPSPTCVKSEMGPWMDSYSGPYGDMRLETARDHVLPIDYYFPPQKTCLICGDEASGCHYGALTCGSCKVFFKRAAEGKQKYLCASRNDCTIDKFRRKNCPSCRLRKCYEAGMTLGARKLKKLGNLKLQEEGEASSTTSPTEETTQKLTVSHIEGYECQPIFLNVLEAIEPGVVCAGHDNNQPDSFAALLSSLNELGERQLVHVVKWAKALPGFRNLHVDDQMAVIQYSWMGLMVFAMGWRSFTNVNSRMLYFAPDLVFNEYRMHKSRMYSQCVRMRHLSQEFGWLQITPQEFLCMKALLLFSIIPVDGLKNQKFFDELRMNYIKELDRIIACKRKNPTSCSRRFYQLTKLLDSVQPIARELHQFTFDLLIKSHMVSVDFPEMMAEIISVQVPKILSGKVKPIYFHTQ
Procedure, shortened: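 Reporter cells cultured without CO2 receive test chemicals, then 0.5 nM R1881 final; after 16 hr at 37C, ONE-Glo is added and light output recorded.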

[20] = qHTS assay to identify small molecule phospholipidosis (PLD) inducers (AID 1259344; active = well fitted curve in the direction sought with a large enough effect; an effect the other way counts as inactive or inconclusive)
Procedure, shortened: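 HepG2 cells grown on collagen I take up LipidTOX Red while exposed to compound for 24 h; after fixation they are imaged at 20x and pit metrics are extracted.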

Measured: Potency

CCCCCCCCCCCC(=O)OCC
not listed: [19] | [20]
inactive: all other assays above

CC(C)Oc1ccccc1O
not listed: [18] | [19] | [20]
inactive: all other assays above

CCC1=C(C)CN(C(=O)NCCc2ccc(S(=O)(=O)NC(=O)NC3CCC(C)CC3)cc2)C1=O (stereo not given)
inactive: all assays above

O=C(O)c1ccc(O)c(O)c1
not listed: [14] | [20]
inactive: all other assays above

CCCc1ccc(OC)cc1
not listed: [20]
inactive: all other assays above

NC(=O)c1ccccc1
not listed: [14] | [20]
inactive: all other assays above

CCCCCCCCCCCCSC#N
not listed: [19] | [20]
inactive: all other assays above

CCCCCCCCS
not listed: [16] | [19] | [20]
inactive: all other assays above
